The values below come from PubChem BioAssay.

The structures appear in SMILES notation. Active and inactive are the calls of the source.

A short description of test [1]: optical density shifts of acrAB sulA E. coli – strain DRC41, OD650, 48 h, E. coli filamentation inducer project, primary screen (AID 1152).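 Note: E. coli MC1000 strain DRC41 lacking acrAB efflux pump and sulA.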 The conditions noted are these: higher = more signal, called active from +8 up or from −8 down.
Test [2] can be described thus: probe aLefty1 binding on compound microarray – biochemical, small-molecule microarray, 635/667 nm fluorescence, primary screen (AID 1153).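 Note: score merges spot fluorescence with signal-to-noise ratio from the scanned slide images.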 The following applies: higher = more signal.
Test [3] can be described thus: plasmodial surface anion channel blockers, osmotic lysis – cell-based, P. falciparum Indochina, OD700, 1 h, primary screen (AID 1154). The conditions noted are these: P. falciparum Indochina infected RBC osmotic lysis, higher = more signal, called active from +8 up or from −8 down.
The nature of test [4]: plasmodial surface anion channel blockers, osmotic lysis – cell-based, P. falciparum Indochina, OD700, 2 h, primary screen (AID 1155).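 Note: lysis reports solute entry through the parasite surface anion channel PSAC.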 The conditions noted are these: P. falciparum Indochina infected erythrocytes, higher = more signal, called active from +8 up or from −8 down.
The nature of test [5]: changes in parasitized red cell lysis, either direction – P. falciparum Indochina, OD700, 3 h, PSAC antagonist project, primary screen (AID 1156). The following applies: P. falciparum-infected erythrocytes, osmotic lysis, higher = more signal, called active from +8 up or from −8 down.
A short description of test [6]: plasmodial surface anion channel blockers, osmotic lysis – cell-based, P. falciparum Indochina, OD700, 18 h, primary screen (AID 1157). The conditions noted are these: P. falciparum Indochina infected erythrocytes, osmotic lysis OD700, 18 h; higher = more signal, called active from +8 up or from −8 down.
Test [7] can be described thus: S6 kinase pathway phospho-S6 level changes – cell-based, A549, cytoblot, luminescence, serum-stimulated, primary screen (AID 1158).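 Note: serum-stimulated A549 lung adenocarcinoma cells; signal is phosphorylated S6 detected by cytoblot immunostaining with HRP secondary.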 The conditions noted are these: 5 h, higher = more signal.
Test [8] addresses NADPH oxidase 2 (Homo sapiens) (UniProt P04839). In words: compounds shifting NOX2 Amplex Red fluorescence – cell-based, HEK293-NOX2, PMA-stimulated, NOX inhibitor project, primary screen (AID 1159). Note: test concentration not given here. The following applies: 45 min, higher = more signal, called active from +8 up or from −8 down.
In test [9] the target is NADPH oxidase 4 (Homo sapiens) (UniProt Q9NPH5). Description: compounds shifting NOX4 Amplex Red fluorescence – cell-based, HEK293-NOX4, tetracycline-induced, NOX inhibitor project, primary screen (AID 1160). The conditions noted are these: HEK293-NOX4, Amplex Red H2O2 fluorescence, 45 min; higher = more signal, called active from +8 up or from −8 down.
The target in test [10] is NADPH oxidase 5 (Homo sapiens) (UniProt Q96PH1). In words: compounds shifting NOX5 Amplex Red fluorescence – cell-based, HEK293-NOX5, NOX inhibitor project, primary screen (AID 1161). The conditions noted are these: HEK293-NOX5, ionomycin, 45 min, higher = more signal.
Test [11] can be described thus: compound effects on lung adenocarcinoma cell viability – A549, calcein-AM fluorescence, 48 h, basal, profiling panel (AID 1162). Note: test concentration not given here. The conditions noted are these: higher = more signal.
Test [12] is described as follows: compound effects on differentiated 3T3-L1 adipocyte viability – cell-based, 3T3-L1 adipocytes, calcein-AM fluorescence, 48 h, basal, profiling panel (AID 1163). Note: test concentration not given here. The following applies: 3T3-L1 adipocytes viability, higher = more signal.
Test [13] is described as follows: compound effects on hepatocellular carcinoma cell viability – HepG2, calcein-AM fluorescence, 48 h, basal, profiling panel (AID 1164). Note: test concentration not given here. The following applies: higher = more signal.
A short description of test [14]: compound effects on multiple myeloma cell viability – MM1S, calcein-AM fluorescence, 48 h, basal, profiling panel (AID 1165).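 Note: viability of MM1S multiple myeloma cells under basal unstimulated conditions; test concentration not given here.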 The following applies: higher = more signal.
Test [15] is described as follows: calcein-AM signal in unstimulated myeloma cells – cell-based, calcein-AM fluorescence, 48 h, PK04 Diversity Set, profiling panel (AID 1166).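 Note: cells grown under basal conditions without added stimulus; test concentration not given here.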 The following applies: RPMI8226 myeloma viability, higher = more signal.
Test [16] can be described thus: JC-1 mitochondrial signal, unstimulated HepG2 cells – cell-based, JC-1 fluorescence, 24 h, 100 nL compound, profiling panel (AID 1167). Note: test concentration not given here. The following applies: HepG2 mitochondrial potential, higher = more signal.
The nature of test [17]: JC-1 mitochondrial signal, unstimulated adipocytes – cell-based, JC-1 fluorescence, 3T3-L1 adipocytes, 24 h, 100 nL compound, profiling panel (AID 1168). Note: test concentration not given here. The conditions noted are these: JC-1 mitochondrial fluorescence, higher = more signal, called active from +8 up or from −8 down.
Test [18] is described as follows: JC-1 mitochondrial signal, unstimulated myeloma cells – cell-based, JC-1 fluorescence, RPMI8226, 24 h, 100 nL compound, profiling panel (AID 1169). Note: test concentration not given here. The conditions noted are these: JC-1 mitochondrial potential fluorescence, higher = more signal.
Test [19] is described as follows: JC-1 mitochondrial signal, unstimulated MM1S myeloma – cell-based, JC-1 fluorescence, 24 h, 100 nL compound, profiling panel (AID 1170). Note: test concentration not given here. The following applies: MM1S mitochondrial potential, higher = more signal.
Test [20] can be described thus: resazurin metabolic signal in A549 cells – cell-based, resazurin fluorescence, 24 h, PK04 Diversity Set, profiling panel (AID 1171). Note: test concentration not given here. The following applies: A549 viability, higher = more signal, called active from +8 up or from −8 down. In general terms: Resazurin is reduced to fluorescent resorufin, in cell work by metabolically active cells.

NADPH oxidase 4 (Homo sapiens), sequence (Q9NPH5 whole entry, looked up): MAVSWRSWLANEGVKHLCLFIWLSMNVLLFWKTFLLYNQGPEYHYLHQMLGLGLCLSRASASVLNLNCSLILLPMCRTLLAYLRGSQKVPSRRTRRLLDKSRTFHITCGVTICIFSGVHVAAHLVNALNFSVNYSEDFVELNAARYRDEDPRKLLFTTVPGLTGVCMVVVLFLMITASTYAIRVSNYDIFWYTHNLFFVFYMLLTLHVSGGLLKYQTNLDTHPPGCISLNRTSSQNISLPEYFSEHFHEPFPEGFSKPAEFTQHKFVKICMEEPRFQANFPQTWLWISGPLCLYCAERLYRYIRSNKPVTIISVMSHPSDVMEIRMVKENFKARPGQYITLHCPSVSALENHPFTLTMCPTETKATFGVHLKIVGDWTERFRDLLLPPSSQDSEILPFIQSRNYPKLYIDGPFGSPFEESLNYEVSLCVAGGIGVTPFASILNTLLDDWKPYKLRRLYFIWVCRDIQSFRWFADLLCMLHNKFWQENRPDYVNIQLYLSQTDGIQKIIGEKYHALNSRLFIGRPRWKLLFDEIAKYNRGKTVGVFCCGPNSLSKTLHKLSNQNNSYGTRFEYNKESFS
NADPH oxidase 5 (Homo sapiens), sequence (Q96PH1 whole entry, looked up): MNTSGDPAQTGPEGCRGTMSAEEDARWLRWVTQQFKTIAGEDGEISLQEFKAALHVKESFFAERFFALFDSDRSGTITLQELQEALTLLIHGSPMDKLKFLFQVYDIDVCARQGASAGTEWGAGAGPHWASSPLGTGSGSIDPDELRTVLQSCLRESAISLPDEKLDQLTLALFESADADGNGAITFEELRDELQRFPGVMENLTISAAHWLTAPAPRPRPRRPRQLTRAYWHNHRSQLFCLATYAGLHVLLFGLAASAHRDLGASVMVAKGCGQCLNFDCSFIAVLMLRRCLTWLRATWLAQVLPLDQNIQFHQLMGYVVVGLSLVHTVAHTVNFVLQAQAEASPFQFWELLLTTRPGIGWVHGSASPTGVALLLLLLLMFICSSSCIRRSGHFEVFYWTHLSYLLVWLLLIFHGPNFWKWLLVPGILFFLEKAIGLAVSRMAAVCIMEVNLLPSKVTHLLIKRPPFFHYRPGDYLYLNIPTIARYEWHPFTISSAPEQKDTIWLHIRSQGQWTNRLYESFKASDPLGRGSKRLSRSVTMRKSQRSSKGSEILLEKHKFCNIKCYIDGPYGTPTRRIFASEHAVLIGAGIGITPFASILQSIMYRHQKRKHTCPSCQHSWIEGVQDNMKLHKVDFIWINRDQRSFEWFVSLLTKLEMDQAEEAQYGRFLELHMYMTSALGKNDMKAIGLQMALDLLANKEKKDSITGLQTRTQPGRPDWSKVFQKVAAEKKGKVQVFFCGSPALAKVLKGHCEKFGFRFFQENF
NADPH oxidase 2 (Homo sapiens), sequence (P04839 whole entry, looked up): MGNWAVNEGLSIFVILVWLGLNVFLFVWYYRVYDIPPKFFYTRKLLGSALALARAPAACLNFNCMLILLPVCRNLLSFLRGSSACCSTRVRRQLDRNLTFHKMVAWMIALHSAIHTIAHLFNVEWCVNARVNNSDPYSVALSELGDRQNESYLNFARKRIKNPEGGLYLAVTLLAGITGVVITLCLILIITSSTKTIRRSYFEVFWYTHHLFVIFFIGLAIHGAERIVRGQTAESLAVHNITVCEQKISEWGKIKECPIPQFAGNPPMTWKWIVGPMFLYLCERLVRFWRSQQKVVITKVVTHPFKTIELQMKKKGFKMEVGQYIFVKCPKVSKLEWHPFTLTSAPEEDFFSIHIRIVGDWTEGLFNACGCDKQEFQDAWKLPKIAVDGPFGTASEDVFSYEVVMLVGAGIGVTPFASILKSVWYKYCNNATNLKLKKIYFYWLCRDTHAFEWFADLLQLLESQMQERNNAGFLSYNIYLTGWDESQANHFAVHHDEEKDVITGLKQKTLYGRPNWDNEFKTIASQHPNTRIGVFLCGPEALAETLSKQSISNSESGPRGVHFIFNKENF

As to `COC(=O)[C@@]1(Cc2ccc(F)cc2)[C@H]2c3cc(C(=O)N4CCCC4)n(Cc4ccc(C)c(F)c4F)c3C[C@H]2CN1C(=O)c1ccccc1`, the z-score is -1.31 (inactive) in test [1]; 5.03 (inactive) in [3]; 0.806 (inactive) in [4]; 0.598 (inactive) in test [5]; 1.06 (inactive) in test [6]; -0.389 in [7]. The z-score is -4.01 (inactive) in test [8]; -7.95 (inactive) in test [9]; -7.01 in [10]; -0.858 in test [11]; -0.82 in test [12]; 0.97 in test [13]. Further, the z-score is -3.35 in test [14]; -3.35 in test [15]; 1.01 in test [16]; -1.02 (inactive) in test [17]; -0.59 in test [18]; -1.38 in [19]. Moreover, the z-score in test [20] was -0.718 (inactive). The compound also displayed a composite z-score in [2] of 0.746.

As to `CCCCCCCCCCC(O)C1C=CC2C(=O)N(c3ccccc3)C(=O)C2N1Nc1ccc(C#N)cc1` (stereo not given), the z-score in [1] is -1.08 (inactive); in [3] it was 6.7 (inactive); in test [4], 2.33 (inactive); in test [5] it was 0.0103 (inactive); in test [6] it was 2.3 (inactive); in test [7], -0.817. Further, the z-score in [8] was -1.32 (inactive); in test [9], 0.0477 (inactive); in test [10], -0.266; in test [11], -2.09; in test [12], 0.0958; in test [13], -4.9. The z-score in test [14] is -3.73; in test [15], -4.13; in [16], -3.28; in [17], -0.15 (inactive); in [18] it was -0.939; in [19], -0.469. The z-score in test [20] was -0.186 (inactive). The compound also gave a composite z-score in test [2] of 0.571.

Turning to `CCCC=C(CCC)[C@@H](NS(=O)(=O)c1ccc(C(F)(F)F)cc1)c1ccccc1`, the z-score in test [1] was -2.49 (inactive); in test [3], 0.669 (inactive); in test [4] it was 0.546 (inactive); in [5] it was 0.248 (inactive); in test [6], 0.567 (inactive); in test [7], -0.286. Also, the z-score is -0.832 (inactive) in test [8]; -1.74 (inactive) in test [9]; 2.42 in test [10]; -0.511 in test [11]; -0.217 in test [12]; -0.832 in test [13]. In addition, the z-score was -0.266 in [14]; -1.86 in [15]; -4.98 in test [16]; -0.61 (inactive) in test [17]; -0.519 in test [18]; -1.51 in [19]. Besides, in [20], the z-score was 0.221 (inactive). Also, the composite z-score in test [2] stood at 0.379.

For the compound `NCCCCCCNC(=O)[C@@H]1C[C@@H]2C(=O)N[C@@H](CCCCN)C(=O)N2[C@@H]1c1ccc(O)cc1`, the z-score was 0.264 (inactive) in test [1]; 1.11 (inactive) in test [3]; -1.03 (inactive) in [4]; -2.05 (inactive) in test [5]; -1.85 (inactive) in [6]; 0.0189 in [7]. For the same compound, the z-score in test [8] was -1.77 (inactive); in test [9], -1.06 (inactive); in test [10] it was -3.51; in [11], -0.551; in test [12] it was 0.207; in test [13] it was -0.99. Further, the z-score was -1.25 in test [14]; -0.0734 in test [15]; -1.31 in test [16]; 0.535 (inactive) in test [17]; -0.0408 in test [18]; -0.276 in [19]. The z-score in test [20] was -0.71 (inactive). Further, in [2], the composite z-score was 0.614.
